Results taken from PubChem BioAssay (EPA / NIEHS).
Values joined by “and” are separate entries in the source; they are usually repeats but may differ in a detail not shown here. Equal entries are not always repeated. Records with an inconclusive call do not appear. Some structures have more than one record in an assay (separate samples or runs), and their calls can disagree. Active and inactive are the calls of the source. Rule for the calls, unless noted: active = hit-call score of the fitted dose curve at least 0.9, where 1 is the maximum; inactive = score below 0.9.

How the values were obtained:
[1] = target: human RAR-related Orphan Receptor beta (RORb), RORB (gene 6096) (UniProt Q92753); assay: ATG_RORb_TRANS: Attagene TRANS-FACTORIAL HepG2 Assay for human RAR-related Orphan Receptor beta (RORb) (AID 2283010; active = hit-call score of the fitted dose curve at least 0.9, where 1 is the maximum)
Method in brief: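 HepG2 cells were transiently transfected with multiplexed GAL4-UAS reporter units expressing chimeric nuclear receptor–GAL4 proteins, then dosed for 24 h. Reporter mRNA was quantified by RT-PCR with fluorescent labelling and capillary electrophoresis; gain of signal was fitted relative to DMSO.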

[2] = target: Retinoic acid receptor RXR-alpha (Homo sapiens) (UniProt P19793); assay: ATG_RXRa_TRANS: Attagene TRANS-FACTORIAL HepG2 Assay for human Retinoid X Receptor alpha (RXRa) (AID 2283012; active = hit-call score of the fitted dose curve at least 0.9, where 1 is the maximum)
Method in brief: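 HepG2 cells transiently transfected with multiplexed GAL4-UAS reporter units and chimeric NR-GAL4 fusions, dosed 24 h. Reporter mRNA measured by RT-PCR, FAM labelling, HpaI digestion and capillary electrophoresis; gain-of-signal fitted relative to DMSO baseline.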

[3] = read-out: E-selectin (Homo sapiens) (UniProt P16581); assay: BSK_3C_Eselectin: BioMAP Diversity Plus: 3C Assay for Eselectin Biomarker Activity (AID 2283015); conditions: primary human endothelial cells (HUVEC); actives raise or lower the signal
Method in brief: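 Primary human umbilical vein endothelial cells (3C system), read 24 h after compound addition; E-selectin measured by ELISA. Bidirectional curve fitting against DMSO baseline; cytotoxicity by parallel SRB total-protein staining.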

[4] = read-out: Interleukin-1 alpha (IL1a), IL1A (gene 3552); assay: BSK_BE3C_IL1a: BioMAP Diversity Plus: BE3C Assay for Interleukin-1 alpha (IL1a) Biomarker Activity (AID 2283016); conditions: primary human bronchial epithelial cells; actives raise or lower the signal
Method in brief: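 Human primary bronchial epithelial cells (BE3C system) were dosed with compound and IL-1a measured by ELISA 24 h later. Activity was fitted bidirectionally against DMSO baseline; cytotoxicity was tracked in parallel cultures by SRB total-protein staining.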

[5] = read-out: Monocyte Chemoattractant Protein-1 (MCP1), CCL2 (gene 6347); assay: BSK_3C_MCP1: BioMAP Diversity Plus: 3C Assay for Monocyte Chemoattractant Protein-1 (MCP1) Biomarker Activity (AID 2283017); conditions: primary human endothelial cells (HUVEC); actives raise or lower the signal
Method in brief: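 Human umbilical vein endothelial cells (3C system) exposed to chemicals for 24 h; MCP-1 quantified by ELISA against the DMSO baseline with bidirectional fitting, and parallel SRB staining used to assess cytotoxicity.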

[6] = read-out: Monocyte Chemoattractant Protein-1 (MCP1), CCL2 (gene 6347); assay: BSK_4H_MCP1: BioMAP Diversity Plus: 4H Assay for Monocyte Chemoattractant Protein-1 (MCP1) Biomarker Activity (AID 2283018); conditions: primary human endothelial cells (HUVEC); actives raise or lower the signal
Method in brief: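 Human umbilical vein endothelial cells (4H system) dosed with chemical; MCP-1 measured by ELISA 24 h after dosing. Bidirectional curve fitting against DMSO negative control as baseline; parallel SRB total-protein staining tracks overt cytotoxicity.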

[7] = read-out: Human Leukocyte Antigen - DR isotype (HLADR), HLA-DRA (gene 3122); assay: BSK_3C_HLADR: BioMAP Diversity Plus: 3C Assay for Human Leukocyte Antigen - DR isotype (HLADR) Biomarker Activity (AID 2283019); conditions: primary human endothelial cells (HUVEC); actives raise or lower the signal
Method in brief: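 HUVEC monoculture, HLA-DR measured by ELISA 24 h after chemical dosing. Fitted bidirectionally against DMSO baseline; parallel SRB staining assessed cytotoxicity, with 3C proliferation read by SRB at 48 h.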

[8] = read-out: Interleukin-8 (IL8), CXCL8 (gene 3576); assay: BSK_3C_IL8: BioMAP Diversity Plus: 3C Assay for Interleukin-8 (IL8) Biomarker Activity (AID 2283020); conditions: primary human endothelial cells (HUVEC); actives raise or lower the signal
Method in brief: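 Primary human umbilical vein endothelial cells (3C system) were exposed to test chemical for 24 h, then IL-8 was quantified by ELISA. Responses were fitted bidirectionally against DMSO vehicle as baseline.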

[9] = read-out: Monokine induced gamma interferon (MIG), CXCL9 (gene 4283); assay: BSK_3C_MIG: BioMAP Diversity Plus: 3C Assay for Monokine induced gamma interferon (MIG) Biomarker Activity (AID 2283021); conditions: primary human endothelial cells (HUVEC); actives raise or lower the signal;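 for AC50: MIG protein level measured by immunoassay in the treated endothelial cultures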
Method in brief: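 Primary human umbilical vein endothelial cells in the 3C system were exposed to chemical for 24 h, after which MIG was quantified by ELISA. Activity was fitted bidirectionally against DMSO as negative control and baseline.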

[10] = BSK_3C_SRB: Viability Assessment in the BioMAP Diversity Plus: 3C Assay (AID 2283023); conditions: primary human endothelial cells (HUVEC);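 note: fitted both ways against DMSO so a hit may be signal rise or drop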
Method in brief: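 Human umbilical vein endothelial cells in the 3C system, treated 24 h. Total protein measured by 0.1% sulforhodamine B staining after 10% TCA fixation, read at 560 nm; bidirectional fit versus DMSO.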

[11] = read-out: Matrix Metallopeptidase 1 (MMP1), MMP1 (gene 4312); assay: BSK_BE3C_MMP1: BioMAP Diversity Plus: BE3C Assay for Matrix Metallopeptidase 1 (MMP1) Biomarker Activity (AID 2283024); conditions: primary human bronchial epithelial cells; actives raise or lower the signal
Method in brief: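 Primary human bronchial epithelial cells were dosed with test chemicals, and MMP1 levels were measured by ELISA 24 h later. Data were fitted bidirectionally against DMSO as the negative control and activity baseline.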

[12] = read-out: Pselectin, SELP (gene 6403); assay: BSK_4H_Pselectin: BioMAP Diversity Plus: 4H Assay for Pselectin Biomarker Activity (AID 2283026); conditions: primary human endothelial cells (HUVEC); actives raise or lower the signal
Method in brief: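 Primary human umbilical vein endothelial cells were exposed to test chemical for 24 h, then cell-surface P-selectin was quantified by ELISA. Activity was fitted bidirectionally against DMSO as negative control and baseline.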

[13] = BSK_4H_SRB: Viability Assessment in the BioMAP Diversity Plus: 4H Assay (AID 2283027); conditions: primary human endothelial cells (HUVEC);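 note: cells exposed to compound for 24 h before staining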;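 for AC50: curves fitted both ways versus DMSO so AC50 may be loss or gain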
Method in brief: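 Absorbance at 560 nm of SRB-stained total protein served as the viability read-out in confluent primary human umbilical vein endothelium 24 h after chemical treatment. Curves were fitted bidirectionally against DMSO as negative control.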

[14] = BSK_BE3C_SRB: Viability Assessment in the BioMAP Diversity Plus: BE3C Assay (AID 2283028); conditions: primary human bronchial epithelial cells
Method in brief: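 Human bronchial epithelial primary cells in confluent culture, 24 h after chemical dosing; total protein by 0.1% SRB staining after 10% TCA fixation, read at 560 nm. Bidirectional fitting versus DMSO baseline.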

[15] = read-out: Thrombomodulin, THBD (gene 7056); assay: BSK_3C_Thrombomodulin: BioMAP Diversity Plus: 3C Assay for Thrombomodulin Biomarker Activity (AID 2283029); conditions: primary human endothelial cells (HUVEC); actives raise or lower the signal
Method in brief: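 Primary human umbilical vein endothelial cells (3C system) were exposed to chemical for 24 h, then thrombomodulin levels were measured by ELISA. Activity was fitted bidirectionally against the DMSO negative control as baseline.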

[16] = target: human Retinoid X Receptor beta (RXRb), RXRB (gene 6257) (UniProt P28702); assay: ATG_RXRb_TRANS: Attagene TRANS-FACTORIAL HepG2 Assay for human Retinoid X Receptor beta (RXRb) (AID 2283013; active = hit-call score of the fitted dose curve at least 0.9, where 1 is the maximum)
Method in brief: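 HepG2 cells transiently transfected with multiplexed reporter units driven by GAL4-UAS and exogenous chimeric NR-Gal4 proteins; treated 24 h. Reporter mRNA measured by RT-PCR, 6-FAM labelling and capillary electrophoresis; gain-of-signal fitted versus DMSO baseline.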

[17] = target: human Vitamin D Receptor (VDR), VDR (gene 7421) (UniProt P11473); assay: ATG_VDR_TRANS: Attagene TRANS-FACTORIAL HepG2 Assay for human Vitamin D Receptor (VDR) (AID 2283022; active = hit-call score of the fitted dose curve at least 0.9, where 1 is the maximum)
Method in brief: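 HepG2 cells were transiently transfected with GAL4-UAS reporter units and a chimeric VDR-Gal4 construct, then dosed for 24 hours. Reporter mRNA was quantified by RT-PCR, fluorescent labeling, HpaI digestion and capillary electrophoresis; gain of signal analysed vs DMSO.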

[18] = target: human Thyroid Receptor alpha (THRa1), THRA (gene 7067) (UniProt P10827); assay: ATG_THRa1_TRANS: Attagene TRANS-FACTORIAL HepG2 Assay for human Thyroid Receptor alpha (THRa1) (AID 2283014; active = hit-call score of the fitted dose curve at least 0.9, where 1 is the maximum)
Method in brief: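 HepG2 cells transiently transfected with chimeric NR-Gal4 and GAL4-UAS reporter units, dosed 24 h. Reporter mRNA quantified by RT-PCR, fluorescent labeling, HpaI digestion and capillary electrophoresis; gain-of-signal fit versus DMSO.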

[19] = BSK_3C_Vis: BioMAP Diversity Plus: 3C Assay for Morphology Visualization (AID 2283025); conditions: primary human endothelial cells (HUVEC);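 note: fitted both ways so gain or loss versus DMSO counts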
Method in brief: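 Human umbilical vein endothelial cells in the 3C system were imaged by light microscopy 24 h after chemical dosing to record cell morphology. Activity was fitted bidirectionally against DMSO as negative control and baseline; the endpoint serves as a background control.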

Measured: AC50

human Vitamin D Receptor (VDR), VDR (gene 7421), sequence (P11473 whole entry, looked up, the tested form may be a part): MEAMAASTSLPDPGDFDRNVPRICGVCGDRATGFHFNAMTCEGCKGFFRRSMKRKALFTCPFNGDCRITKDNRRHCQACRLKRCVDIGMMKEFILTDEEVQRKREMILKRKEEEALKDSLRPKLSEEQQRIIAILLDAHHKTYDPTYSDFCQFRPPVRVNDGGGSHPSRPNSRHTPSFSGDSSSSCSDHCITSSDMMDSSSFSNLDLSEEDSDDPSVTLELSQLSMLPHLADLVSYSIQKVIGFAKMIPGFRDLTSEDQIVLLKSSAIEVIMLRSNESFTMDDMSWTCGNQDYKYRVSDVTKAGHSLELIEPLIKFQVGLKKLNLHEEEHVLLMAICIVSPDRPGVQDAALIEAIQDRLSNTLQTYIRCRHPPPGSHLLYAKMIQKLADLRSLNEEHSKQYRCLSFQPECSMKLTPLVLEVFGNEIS
human RAR-related Orphan Receptor beta (RORb), RORB (gene 6096), sequence (Q92753 whole entry, looked up, the tested form may be a part): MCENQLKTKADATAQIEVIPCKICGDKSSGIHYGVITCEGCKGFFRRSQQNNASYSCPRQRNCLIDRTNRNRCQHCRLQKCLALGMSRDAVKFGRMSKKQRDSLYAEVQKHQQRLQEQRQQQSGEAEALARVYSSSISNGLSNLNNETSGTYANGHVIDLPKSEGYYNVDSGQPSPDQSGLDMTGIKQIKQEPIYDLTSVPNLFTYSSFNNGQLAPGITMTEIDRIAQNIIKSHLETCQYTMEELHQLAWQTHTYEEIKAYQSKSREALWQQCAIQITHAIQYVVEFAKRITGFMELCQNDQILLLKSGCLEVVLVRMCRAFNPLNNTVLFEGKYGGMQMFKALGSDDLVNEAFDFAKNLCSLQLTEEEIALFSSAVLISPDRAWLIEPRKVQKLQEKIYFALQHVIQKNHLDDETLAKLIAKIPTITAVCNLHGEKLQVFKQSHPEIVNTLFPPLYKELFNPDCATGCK
Retinoic acid receptor RXR-alpha (Homo sapiens), sequence (P19793 whole entry, looked up, the tested form may be a part): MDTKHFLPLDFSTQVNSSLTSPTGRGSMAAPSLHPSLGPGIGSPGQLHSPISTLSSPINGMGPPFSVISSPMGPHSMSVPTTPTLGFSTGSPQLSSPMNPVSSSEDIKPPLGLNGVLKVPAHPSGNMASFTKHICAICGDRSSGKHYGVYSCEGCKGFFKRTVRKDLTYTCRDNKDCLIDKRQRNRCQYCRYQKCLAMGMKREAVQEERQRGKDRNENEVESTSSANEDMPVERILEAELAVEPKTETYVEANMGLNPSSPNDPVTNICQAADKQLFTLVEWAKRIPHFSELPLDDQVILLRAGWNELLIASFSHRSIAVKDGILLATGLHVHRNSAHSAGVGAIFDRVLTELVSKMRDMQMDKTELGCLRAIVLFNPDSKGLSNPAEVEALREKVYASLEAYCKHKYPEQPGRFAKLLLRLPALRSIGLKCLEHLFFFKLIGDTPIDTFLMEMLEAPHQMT
E-selectin (Homo sapiens), sequence (P16581 whole entry, looked up): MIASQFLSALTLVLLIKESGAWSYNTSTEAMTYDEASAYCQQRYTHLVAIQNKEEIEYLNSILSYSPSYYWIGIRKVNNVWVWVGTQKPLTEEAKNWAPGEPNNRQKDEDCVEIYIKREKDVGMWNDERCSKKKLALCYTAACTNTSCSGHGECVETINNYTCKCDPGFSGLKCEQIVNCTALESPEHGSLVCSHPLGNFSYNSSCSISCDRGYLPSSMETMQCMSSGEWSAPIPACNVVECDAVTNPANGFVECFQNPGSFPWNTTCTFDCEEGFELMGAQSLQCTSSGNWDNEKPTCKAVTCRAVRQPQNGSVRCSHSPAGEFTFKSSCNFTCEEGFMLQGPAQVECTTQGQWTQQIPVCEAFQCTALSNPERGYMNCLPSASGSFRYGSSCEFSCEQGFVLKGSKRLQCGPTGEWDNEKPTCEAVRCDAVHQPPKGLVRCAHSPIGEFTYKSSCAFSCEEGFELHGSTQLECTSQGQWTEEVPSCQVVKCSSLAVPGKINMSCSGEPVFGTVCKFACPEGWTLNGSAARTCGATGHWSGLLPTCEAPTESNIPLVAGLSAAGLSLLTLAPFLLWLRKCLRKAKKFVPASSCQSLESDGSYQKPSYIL
human Retinoid X Receptor beta (RXRb), RXRB (gene 6257), sequence (P28702 whole entry, looked up, the tested form may be a part): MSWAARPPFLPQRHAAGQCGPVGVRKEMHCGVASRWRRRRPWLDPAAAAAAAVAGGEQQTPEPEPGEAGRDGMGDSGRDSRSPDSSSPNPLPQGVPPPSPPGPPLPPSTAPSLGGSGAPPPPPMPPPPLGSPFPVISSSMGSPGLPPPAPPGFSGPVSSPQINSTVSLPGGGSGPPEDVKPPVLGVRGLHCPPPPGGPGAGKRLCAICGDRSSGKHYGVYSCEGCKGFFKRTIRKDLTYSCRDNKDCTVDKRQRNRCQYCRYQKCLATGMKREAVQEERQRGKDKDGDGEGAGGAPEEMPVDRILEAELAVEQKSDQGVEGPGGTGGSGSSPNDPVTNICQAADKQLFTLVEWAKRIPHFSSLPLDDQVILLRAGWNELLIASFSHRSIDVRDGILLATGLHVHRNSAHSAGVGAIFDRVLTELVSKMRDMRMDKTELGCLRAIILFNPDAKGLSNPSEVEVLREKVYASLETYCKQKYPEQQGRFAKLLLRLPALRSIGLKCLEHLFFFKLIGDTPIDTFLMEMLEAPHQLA
human Thyroid Receptor alpha (THRa1), THRA (gene 7067), sequence (P10827 whole entry, looked up, the tested form may be a part): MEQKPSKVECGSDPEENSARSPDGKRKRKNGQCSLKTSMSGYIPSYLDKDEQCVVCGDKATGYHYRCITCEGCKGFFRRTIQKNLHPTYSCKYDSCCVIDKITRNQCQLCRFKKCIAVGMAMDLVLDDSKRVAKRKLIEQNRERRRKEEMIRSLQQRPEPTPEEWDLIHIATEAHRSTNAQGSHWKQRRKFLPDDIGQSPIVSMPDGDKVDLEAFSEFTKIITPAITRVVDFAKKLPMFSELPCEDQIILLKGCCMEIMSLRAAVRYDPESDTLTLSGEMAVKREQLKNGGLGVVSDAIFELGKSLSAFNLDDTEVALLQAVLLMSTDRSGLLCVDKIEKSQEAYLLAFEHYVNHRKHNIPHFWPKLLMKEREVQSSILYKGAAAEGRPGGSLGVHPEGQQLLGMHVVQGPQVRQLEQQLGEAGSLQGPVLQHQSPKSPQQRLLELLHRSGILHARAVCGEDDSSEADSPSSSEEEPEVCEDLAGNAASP

C=CC(F)(F)C(F)(F)C(F)(F)C(F)(F)C(F)(F)C(F)(F)C(F)(F)C(F)(F)F
not listed: [16] | [17] | [18] | [19]
inactive: all other assays above

OC[C@@H](O)[C@@H](O)[C@H](O)[C@@H](O)CO
active: [16] 35.1 µM
inactive: [2] | [16] | [17]

C#C[C@]1(O)CC[C@H]2[C@@H]3CCc4cc(OC)ccc4[C@H]3CC[C@@]21C
active: [4] 0.998 µM | [7] 31.2 µM | [19] 37.5 µM
not listed: [1] | [8]
inactive: all other assays above

C=CC(=O)OCC(F)(F)C(F)(F)C(F)(F)C(F)(F)C(F)(F)C(F)(F)C(F)(F)F
not listed: [2] | [18] | [19]
inactive: all other assays above

O=C(O)C(F)(F)C(F)(F)C(F)(F)F
not listed: [8] | [16] | [19]
inactive: all other assays above

CCCCCCOC(=O)c1ccccc1O
inactive: [1] | [4] | [17] | [11] | [14] | [15]
active: [3] 38.5 µM and 46.9 µM | [5] 41.9 µM and 38 µM | [6] 33.5 µM and 34.3 µM | [7] 37.4 µM and 43.7 µM | [8] 41.7 µM and 44.8 µM | [9] 41.2 µM and 40.8 µM | [10] 39.5 µM and 43.2 µM | [12] 40.7 µM and 41.9 µM | [13] 44.2 µM and 42.6 µM

O=C(O)C(F)(OC(F)(F)C(F)(OC(F)(F)C(F)(OC(F)(F)C(F)(F)C(F)(F)F)C(F)(F)F)C(F)(F)F)C(F)(F)F (stereo not given)
not listed: [16] | [17] | [18] | [19]
inactive: all other assays above

C=C(C)C(=O)OCC(F)(F)C(F)(F)C(F)(F)C(F)(F)C(F)(F)C(F)(F)C(F)(F)F
active: [11] 3.2 µM
inactive: [1] | [16] | [3] | [4] | [5] | [6] | [7] | [8] | [9] | [17] | [10] | [11] | [12] | [13] | [14] | [15]
